Activity calls are given as the source filed them.

The subject of experiment [1] is Plasmodium falciparum Sir2 (PF13_0152, Sir2A). Nature of the experiment: pfSir2 binders on small-molecule microarrays, primary screen, biochemical, small-molecule microarray, 635 nm fluorescence (AID 1098).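 Further: score merges spot fluorescence intensity with its signal-to-noise ratio.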 The settings on record: small-molecule microarray binding, fluorescence 635 nm; higher = more signal.
Experiment [2] in a line: small-molecule microarray binders of probe aDKK1, primary screen, biochemical, biotinylated probe, 635/667 nm fluorescence (AID 1099).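 Further: score merges 667nm spot fluorescence with signal to noise across triplicate slides; reference of the scale not given here.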 As to conditions: higher = more signal.
The nature of experiment [3]: small-molecule microarray binders of probe aCHRDL2, primary screen, biochemical, biotinylated probe, 635/667 nm fluorescence (AID 1100). As to conditions: higher = more signal.
Experiment [4] can be described thus: splicing luciferase reporter signal modulators, primary screen, spliceosome inhibition project, cell-based, HEK293, splice +/- reporter (AID 1101).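 Further: HEK293 cells carrying a splicing-competent luciferase reporter gene; test concentration not given here.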 As to conditions: luminescence, 24 h, higher = more signal, called active from +8 up or from −8 down. In general terms: In a reporter assay the amount or activity of a reporter protein is the signal.
The target in experiment [5] is Fibroblast growth factor 10 (Homo sapiens) (UniProt O15520). Nature of the experiment: FGF10 binders on small-molecule microarrays, primary screen, biochemical, small-molecule microarray, 635 nm fluorescence (AID 1102). As to conditions: FGF10 binding, fluorescence 635 nm, higher = more signal.
Experiment [6] relates to glycogen synthase kinase-3 (GSK3A per assay name; protocol says GSK3B). Kind of experiment: GSK3 binders on small-molecule microarrays, primary screen, biochemical, small-molecule microarray, 635 nm fluorescence, GSK3A (AID 1103). Further: the record names both GSK3A and GSK3B. As to conditions: small-molecule microarray binding, fluorescence 635 nm; higher = more signal.
Experiment [7] deals with Epidermal growth factor receptor (Homo sapiens) (UniProt P00533). Nature of the experiment: EGFR binders on small-molecule microarrays, primary screen, biochemical, small-molecule microarray, 635 nm fluorescence (AID 1104).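 Further: score merges 667 nm emission intensity with spot signal to noise over triplicate slides.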 As to conditions: EGFR binding, higher = more signal.
For experiment [8], the target named is Follistatin-related protein 3 (Homo sapiens) (UniProt O95633). Kind of experiment: FSTL3 binders on small-molecule microarrays, primary screen, biochemical, small-molecule microarray, 635 nm fluorescence (AID 1105).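 Further: score merges emission near 667 nm and signal to noise per printed spot across three slides.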 As to conditions: FSTL3 binding, higher = more signal.
For experiment [9], the target named is Dickkopf-related protein 1 (Homo sapiens) (UniProt O94907). Nature of the experiment: DKK1 binders on small-molecule microarrays, primary screen, biochemical, small-molecule microarray, 635 nm fluorescence scan (AID 1106).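 Further: score merges emission near 667 nm with signal to noise over three replicate slides.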 The settings on record: DKK1 binding, higher = more signal.
Experiment [10] concerns Inhibin beta A chain (activin A). Kind of experiment: INHBA (activin A) binders on microarrays, primary screen, biochemical, small-molecule microarray, 635 nm fluorescence scan (AID 1107).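 Further: mouse activin A protein probed at 4.33 µg/mL on printed slides; score merges bound-protein fluorescence near 667 nm with spot signal-to-noise.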 As to conditions: small-molecule microarray binding, higher = more signal.

Sequence of Epidermal growth factor receptor (Homo sapiens) (P00533 whole entry, looked up): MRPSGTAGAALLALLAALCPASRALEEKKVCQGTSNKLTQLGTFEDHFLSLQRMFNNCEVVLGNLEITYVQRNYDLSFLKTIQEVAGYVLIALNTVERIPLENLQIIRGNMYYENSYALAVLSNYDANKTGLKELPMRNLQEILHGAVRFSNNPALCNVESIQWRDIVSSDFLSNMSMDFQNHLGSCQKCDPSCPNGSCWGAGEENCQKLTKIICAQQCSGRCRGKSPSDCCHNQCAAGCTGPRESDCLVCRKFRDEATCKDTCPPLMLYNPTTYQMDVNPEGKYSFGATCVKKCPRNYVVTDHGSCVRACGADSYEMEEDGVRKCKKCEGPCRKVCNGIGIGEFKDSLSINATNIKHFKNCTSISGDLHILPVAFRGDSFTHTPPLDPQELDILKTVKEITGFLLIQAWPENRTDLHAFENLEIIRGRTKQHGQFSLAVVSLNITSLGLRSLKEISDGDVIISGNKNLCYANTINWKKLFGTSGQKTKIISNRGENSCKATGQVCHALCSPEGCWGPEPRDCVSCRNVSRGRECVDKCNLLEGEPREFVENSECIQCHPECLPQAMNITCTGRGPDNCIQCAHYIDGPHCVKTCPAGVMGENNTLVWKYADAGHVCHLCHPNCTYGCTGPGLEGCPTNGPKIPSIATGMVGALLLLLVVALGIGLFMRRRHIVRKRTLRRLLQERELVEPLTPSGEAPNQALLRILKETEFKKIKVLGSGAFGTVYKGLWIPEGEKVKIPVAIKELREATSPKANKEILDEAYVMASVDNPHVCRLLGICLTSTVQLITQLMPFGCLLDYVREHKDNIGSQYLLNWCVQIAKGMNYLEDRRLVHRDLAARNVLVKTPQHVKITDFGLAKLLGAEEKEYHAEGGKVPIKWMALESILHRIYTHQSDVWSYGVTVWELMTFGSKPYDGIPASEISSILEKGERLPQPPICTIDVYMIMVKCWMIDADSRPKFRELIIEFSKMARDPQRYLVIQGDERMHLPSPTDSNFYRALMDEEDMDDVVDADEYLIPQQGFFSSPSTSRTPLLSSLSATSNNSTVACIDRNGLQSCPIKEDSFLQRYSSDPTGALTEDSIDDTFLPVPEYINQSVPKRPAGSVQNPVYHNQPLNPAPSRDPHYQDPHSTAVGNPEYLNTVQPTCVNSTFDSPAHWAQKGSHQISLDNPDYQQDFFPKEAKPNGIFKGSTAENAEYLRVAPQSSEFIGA
Sequence of Follistatin-related protein 3 (Homo sapiens) (O95633 whole entry, looked up): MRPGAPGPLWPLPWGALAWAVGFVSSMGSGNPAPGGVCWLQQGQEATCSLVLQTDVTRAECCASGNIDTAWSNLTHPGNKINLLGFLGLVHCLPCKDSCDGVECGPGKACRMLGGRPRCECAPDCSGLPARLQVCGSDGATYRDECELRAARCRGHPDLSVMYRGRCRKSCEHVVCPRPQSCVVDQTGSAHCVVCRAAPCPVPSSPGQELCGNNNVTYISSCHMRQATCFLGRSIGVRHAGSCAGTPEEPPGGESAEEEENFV
Sequence of Dickkopf-related protein 1 (Homo sapiens) (O94907 whole entry, looked up): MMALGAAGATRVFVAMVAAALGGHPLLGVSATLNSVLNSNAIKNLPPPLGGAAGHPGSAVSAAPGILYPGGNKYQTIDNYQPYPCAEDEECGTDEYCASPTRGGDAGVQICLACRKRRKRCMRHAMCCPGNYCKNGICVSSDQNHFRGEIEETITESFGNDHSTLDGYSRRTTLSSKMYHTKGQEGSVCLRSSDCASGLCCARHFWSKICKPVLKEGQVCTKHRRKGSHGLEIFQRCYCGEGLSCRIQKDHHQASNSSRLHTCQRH
Sequence of Fibroblast growth factor 10 (Homo sapiens) (O15520 whole entry, looked up): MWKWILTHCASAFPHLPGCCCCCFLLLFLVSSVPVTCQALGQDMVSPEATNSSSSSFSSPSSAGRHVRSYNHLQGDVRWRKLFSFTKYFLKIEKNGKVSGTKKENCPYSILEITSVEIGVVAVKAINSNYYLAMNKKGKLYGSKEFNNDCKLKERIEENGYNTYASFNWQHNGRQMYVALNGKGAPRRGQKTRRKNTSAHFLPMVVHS

For the compound `CCCCCN1CC=CC23O[C@@H]4C=CCOC(=O)[C@@H]4[C@H]2C(=O)N(CCO)[C@@H]3C1=O` (stereo not given in full), the composite z-score was -0.0015 in experiment [1]; -0.314 in experiment [2]; 0.634 in [3]; -0.318 in [5]; -0.527 in experiment [6]; -1.17 in experiment [7]. The composite z-score in experiment [8] was -1.3; in [9], -1.25; in experiment [10], 0.393. For the same compound, the z-score in experiment [4] was 0.374 (inactive).
Take `COCCCNC(=O)[C@@]1(Sc2ccc(C)cc2)CC(=O)N(C(C)C)[C@@H]1c1ccc(CO)cc1I`: the composite z-score was 1.03 in experiment [1]; -0.0358 in [2]; 0.836 in [3]; -0.0668 in experiment [5]; -0.0859 in experiment [6]; -0.839 in experiment [7]. Moreover, the composite z-score in [8] is -0.665; in experiment [9], -1.12; in [10], 0.978. The z-score in [4] is -2.25 (inactive).
As to `C=CCOC(=O)[C@H]1[C@@H]2C(=O)O[C@@H](c3ccccc3)[C@@H](c3ccccc3)N2[C@@H](c2ccc(OCCOC(=O)[C@H]3C[C@H]4C(=O)N[C@@H](CCCCNC(C)=O)C(=O)N4[C@H]3c3cccc(OCCO)c3)cc2)[C@]12C(=O)Nc1ccc(I)cc12`, the composite z-score was 1.14 in experiment [1]; -0.886 in [2]; -0.887 in experiment [3]; 1.49 in experiment [5]; 0.677 in [6]; 0.463 in [7]. The figures for the composite z-score in [8], in [9] and in experiment [10] were 1.43, 0.719 and 0.0677, respectively. The z-score in experiment [4] is -1.5 (inactive).
Regarding `CCC(CC)C(O)C1C=CC2C(=O)N(c3ccccc3)C(=O)C2N1Nc1ccc([N+](=O)[O-])cc1` (stereo not given), the composite z-score in experiment [1] is 0.629; in experiment [2], 1.02; in experiment [3], 0.638; in [5] it was 0.632; in [6], 1.21; in [7], 0.102. For the same compound, the results for the composite z-score in [8], in experiment [9] and in [10] were 0.393, -0.351 and 0.761, respectively. In addition, the z-score in experiment [4] was -0.16 (inactive).
As to `COC(=O)[C@@]1(Cc2ccccc2)[C@H]2c3cc(C(=O)N4CCCC4)n(CCSCCO)c3C[C@H]2CN1C(=O)c1ccccc1`, the composite z-score in experiment [1] is 0.809; in [2], 1.25; in [3], 1.2; in experiment [5], 0.283; in experiment [6], 0.954; in experiment [7], -0.0631. Further, the composite z-score in [8] was 0.414; in experiment [9] it was -0.78; in experiment [10], 0.964. Moreover, the z-score in experiment [4] is -0.393 (inactive).
Take `COc1ccc(C(=O)Nc2cccc(CN3C(=O)[C@@]4(O[C@@H](CC(=O)N(CCO)Cc5ccccc5)[C@H]([Si](C)(C)c5ccc(OC)cc5)[C@H]4C)c4ccccc43)c2)cc1`: the composite z-score was 1.4 in [1]; -0.566 in experiment [2]; -0.0709 in experiment [3]; -0.0511 in [5]; 0.196 in [6]; 0.0627 in experiment [7]. Also, the composite z-score was 0.823 in experiment [8], 0.26 in [9] and 0.636 in experiment [10]. In experiment [4], the z-score is -2.23 (inactive).
Take `CCCNC(=O)[C@@]1(C)c2ccccc2C(=O)N(Cc2ccccc2)[C@H]1c1ccc(CO)cc1`: the composite z-score in experiment [1] is 0.956; in experiment [2], 0.74; in [3], 0.963; in experiment [5], 0.391; in experiment [6], -0.136; in experiment [7], -1.54. Further, the composite z-score was -0.487 in experiment [8], -0.766 in experiment [9] and -0.765 in experiment [10]. Also, the z-score in experiment [4] is 1.34 (inactive).
With `COC(=O)C1=CC(CCCO)=CC(c2ccc(CN3CCCC3)cc2)N(Cc2cc3c(cc2Br)OCO3)C=C1C(=O)OC` (stereo not given), the composite z-score was determined as 1.16 in experiment [1]; 1.12 in [2]; 0.986 in experiment [3]; 1.45 in [5]; 0.636 in experiment [6]; 0.19 in [7]. Besides, the composite z-score in experiment [8] is 1.46; in [9], 0.836; in experiment [10], 1.13. For the same compound, the z-score in experiment [4] was -0.967 (inactive).
As to `C=CCC(OC(C)=O)[C@@H]1[C@@H](N(Cc2ccc(-c3cccc(C(F)(F)F)c3)o2)C(=O)c2cccc3ccccc23)c2cc(OCCCO)ccc2N1C(=O)Cc1ccc(OC)cc1` (stereo not given in full), the composite z-score in experiment [1] is 0.727; in experiment [2] it was -0.291; in experiment [3], 0.107; in [5], 0.0525; in experiment [6] it was -1.13; in experiment [7], -0.198. Moreover, the composite z-score in experiment [8] is 0.495; in [9] it was -0.141; in [10], 1.08. The z-score in [4] is -0.57 (inactive).
Consider `CN1C(=O)[C@@H]2[C@@H](CC(COc3ccccc3)=C([C@H](O)CCc3ccccc3)[C@@H]2CO)C1=O`, for which the composite z-score in [1] was -0.194; in experiment [2], -0.0537; in experiment [3], -0.317; in [5] it was -0.0903; in experiment [6] it was -0.621; in [7] it was 0.218. Besides, the results for the composite z-score in experiment [8], in experiment [9] and in experiment [10] were -0.0809, 0.298 and 0.484, respectively. In [4], the z-score is -0.165 (inactive).
Consider `C=CCNC(=O)[C@@H]1[C@H]2C(=O)O[C@H](c3ccccc3)[C@H](c3ccccc3)N2[C@H](c2ccc(O)cc2)[C@@]12C(=O)Nc1ccc(C#CCC(C(=O)OC)C(=O)OC)cc12`, for which the composite z-score in experiment [1] was 0.445; in experiment [2] it was 0.0989; in [3], 0.181; in experiment [5] it was 0.242; in [6], 0.958; in [7], -0.0617. For the same compound, the results for the composite z-score in experiment [8], in experiment [9] and in experiment [10] were 0.544, 0.317 and 0.595, respectively. Also, in experiment [4], the z-score was 0.246 (inactive).

The values above are taken from PubChem BioAssay.
